According to PubChem BioAssay (NCI):
Compounds without any hit were thinned out: in the full panel of roughly 83,000, 20% have a hit.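 Negative percent growth values reflect cell death: -40 means 40% of the cells present at the start died, and -100 means all died.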 Activity calls are given as the source filed them. How the source made its calls: active means growth percent below 10; inactive means the rest.

How the values were obtained:
Assay in all cases: NCI-60 one-dose screen, 48 h (100 = growth as untreated, 0 = no growth, -100 = all killed)
Settings in all cases: 10 µM
SK-MEL-2 melanoma = test system: SK-MEL-2 melanoma
EKVX NSCLC = test system: EKVX NSCLC
SN12C renal = test system: SN12C renal
UO-31 renal = test system: UO-31 renal
TK-10 renal = test system: TK-10 renal
ACHN renal = test system: ACHN renal
CAKI-1 renal = test system: CAKI-1 renal
A498 renal = test system: A498 renal
CCRF-CEM leukemia = test system: CCRF-CEM leukemia
MOLT-4 leukemia = test system: MOLT-4 leukemia

Measured: growth

Cc1ccc2nc(COc3ccc(C(=O)NNC(=S)NCCc4ccccc4)cc3)[nH]c2c1
inactive: SK-MEL-2 melanoma 81.7% | EKVX NSCLC 95% | SN12C renal 77.3% | UO-31 renal 84.3% | TK-10 renal 111% | ACHN renal 101% | CAKI-1 renal 96.2% | A498 renal 134% | CCRF-CEM leukemia 98.3% | MOLT-4 leukemia 96.1%

CC(C)CCSc1nc(NC2CC2)c(C#N)c(-c2ccc(C(C)C)cc2)n1
inactive: SK-MEL-2 melanoma 98.9% | EKVX NSCLC 96.5% | SN12C renal 106% | UO-31 renal 103% | TK-10 renal 99.4% | ACHN renal 108% | CAKI-1 renal 99.3% | A498 renal 109% | CCRF-CEM leukemia 95.4% | MOLT-4 leukemia 98.9%

Cc1cc(=O)oc2cc(OCCCCOc3ccc(/C=C/C(=O)Nc4cccc(Cl)c4)cc3)ccc12
inactive: SK-MEL-2 melanoma 86.9% | EKVX NSCLC 71.3% | SN12C renal 73.8% | UO-31 renal 84.9% | TK-10 renal 66.2% | ACHN renal 81.4% | CAKI-1 renal 73.2% | A498 renal 80.7% | CCRF-CEM leukemia 83.4% | MOLT-4 leukemia 80.6%

N#Cc1c(NC(=O)c2ccc(C(F)(F)F)cc2)sc2c1CCC(=O)C2
active: SK-MEL-2 melanoma -57.9% | EKVX NSCLC -42.6% | SN12C renal -31.9% | UO-31 renal -99.9% | TK-10 renal -53.7% | ACHN renal -100% | CAKI-1 renal -21.7% | A498 renal 2.58% | CCRF-CEM leukemia 7.92% | MOLT-4 leukemia 9.79%

C=C1CCC2C3(C)COC(c4c(F)cccc4F)OC3CCC2(C)C1CC(O)C1=CCOC1=O (stereo not given)
inactive: SK-MEL-2 melanoma 52.4% | EKVX NSCLC 85.7% | SN12C renal 34.9% | UO-31 renal 50% | TK-10 renal 105% | CAKI-1 renal 72.5% | A498 renal 134% | CCRF-CEM leukemia 17.7% | MOLT-4 leukemia 53.7%
active: ACHN renal 3.02%

NS(=O)(=O)c1ccc(NC(=O)CSc2ccc(-c3ccccc3)nn2)c(Br)c1
inactive: SK-MEL-2 melanoma 95.8% | EKVX NSCLC 70.1% | SN12C renal 57.4% | UO-31 renal 75.1% | TK-10 renal 118% | ACHN renal 54.2% | CAKI-1 renal 84.5% | A498 renal 120% | CCRF-CEM leukemia 89.9% | MOLT-4 leukemia 95.6%

N#C/C(=C\c1ccc(N(c2ccccc2)c2ccccc2)cc1)C(N)=O
active: TK-10 renal -37.7% | CAKI-1 renal -24% | A498 renal -99.8%
inactive: SK-MEL-2 melanoma 23.5% | EKVX NSCLC 90.2% | SN12C renal 90.5% | UO-31 renal 49.9% | ACHN renal 88% | CCRF-CEM leukemia 59.9% | MOLT-4 leukemia 56%

Cc1cccc(NC(=O)CSc2nc3ccc(F)cc3c(=O)n2-c2ccc(Cl)cc2)c1C
inactive: SK-MEL-2 melanoma 73.1% | EKVX NSCLC 75% | SN12C renal 64.1% | UO-31 renal 39.6% | TK-10 renal 108% | ACHN renal 37.8% | A498 renal 108% | CCRF-CEM leukemia 94.4% | MOLT-4 leukemia 81.3%
active: CAKI-1 renal -21.6%

O=C1c2ccccc2C(=O)c2c1c(C(=O)c1ccc(Cl)cc1)n1c2ccc2c3ccccc3ccc21
inactive: SK-MEL-2 melanoma 107% | EKVX NSCLC 97.1% | SN12C renal 103% | UO-31 renal 69.8% | TK-10 renal 108% | ACHN renal 82.1% | CAKI-1 renal 92.5% | A498 renal 144% | CCRF-CEM leukemia 102% | MOLT-4 leukemia 107%

CC(=O)c1cc(C(=O)N2c3ccccc3Sc3ccccc32)n2ccc(C)cc12
inactive: SK-MEL-2 melanoma 72.5% | EKVX NSCLC 53.1% | SN12C renal 42.3% | UO-31 renal 35.1% | TK-10 renal 78.9% | ACHN renal 29.1% | CAKI-1 renal 35.3% | A498 renal 85.4% | CCRF-CEM leukemia 24.8% | MOLT-4 leukemia 22.6%

O=S(=O)(Nc1ncccn1)c1ccc(-n2c(-c3ccccc3)nc(-c3ccccc3)c2-c2ccccc2)cc1
inactive: SK-MEL-2 melanoma 106% | EKVX NSCLC 76.9% | SN12C renal 92.4% | UO-31 renal 62.2% | TK-10 renal 94.6% | ACHN renal 97.3% | CAKI-1 renal 84.2% | A498 renal 81.9% | CCRF-CEM leukemia 75.7% | MOLT-4 leukemia 92.1%

CCOc1ccc(Nc2nc3ccccc3nc2Nc2ccc(OCC)cc2)cc1
active: MOLT-4 leukemia 9.99%
inactive: SK-MEL-2 melanoma 89% | EKVX NSCLC 46.6% | SN12C renal 54.7% | UO-31 renal 54.9% | TK-10 renal 72% | ACHN renal 52.9% | CAKI-1 renal 51.4% | A498 renal 69.1% | CCRF-CEM leukemia 23.7%

O=C(c1ccc(Cl)cc1)C1[C@H](c2ccccc2Br)[C@@H](c2ccccc2)NC12C(=O)Nc1ccccc12 (stereo not given in full)
active: SK-MEL-2 melanoma 2.05% | SN12C renal -54.2% | CCRF-CEM leukemia 7.61% | MOLT-4 leukemia 2.61%
inactive: EKVX NSCLC 14% | UO-31 renal 13.1% | TK-10 renal 55.7% | ACHN renal 11.1% | CAKI-1 renal 14.8% | A498 renal 55.5%
